Hits are enriched below; roughly 1.8% of the tested compounds scored in any of these assays.
PAD4 inh = inhibitors of human PAD4 | Q9UM07 | recombinant PAD4, RCA probe fluorescence polarization | inhibition, % at 6.36 µM | actives 0.41% (n = 330,000) | AID 485272;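 active means percent inhibition above a cutoff equal to the mean of all tested compounds plus 3 SD, cut at about 15% in these data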;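 further: 0% = PAD4 with RCA probe and DMSO and 100% = probe without PAD4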
Target sequence (Q9UM07 whole entry, looked up): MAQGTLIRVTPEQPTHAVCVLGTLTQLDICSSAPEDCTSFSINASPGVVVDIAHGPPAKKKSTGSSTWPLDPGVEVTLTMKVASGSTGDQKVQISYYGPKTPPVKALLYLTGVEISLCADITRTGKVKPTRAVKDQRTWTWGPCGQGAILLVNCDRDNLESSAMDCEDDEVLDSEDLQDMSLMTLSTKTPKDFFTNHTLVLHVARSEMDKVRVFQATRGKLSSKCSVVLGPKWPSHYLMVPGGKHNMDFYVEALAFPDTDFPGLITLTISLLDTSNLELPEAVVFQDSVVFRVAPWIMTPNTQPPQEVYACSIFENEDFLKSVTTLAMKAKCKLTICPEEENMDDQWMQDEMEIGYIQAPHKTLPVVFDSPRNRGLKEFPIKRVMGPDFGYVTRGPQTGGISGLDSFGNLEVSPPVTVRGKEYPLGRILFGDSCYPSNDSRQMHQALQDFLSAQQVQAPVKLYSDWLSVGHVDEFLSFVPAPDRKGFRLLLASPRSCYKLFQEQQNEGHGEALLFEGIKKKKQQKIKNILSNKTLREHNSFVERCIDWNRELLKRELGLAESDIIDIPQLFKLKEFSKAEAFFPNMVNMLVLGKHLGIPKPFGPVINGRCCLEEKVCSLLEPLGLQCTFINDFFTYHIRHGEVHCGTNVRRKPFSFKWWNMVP
GSTO1 counter = counter-screen for RBBP9 inhibitors: inhibitors of human GSTO1; recombinant GSTO1, activity-based probe fluorescence polarization; inhibition, % at 5.96 µM; actives 1.1% (n = 300,000);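 active means inhibition above the campaign mean inhibition plus 3 SD, cut at about 35% in these data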;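 further: 0% = GSTO1-1 with DMSO and 100% = wells lacking GSTO1-1 enzyme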
Fam108B inh = counter-screen for RBBP9 inhibitors: inhibitors of mouse Fam108B | recombinant Fam108B, FP-Rh probe fluorescence polarization | inhibition, % at 9.51 µM | actives 0.33% (n = 300,000) | AID 1947;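 active means inhibition above the screen mean inhibition plus 3 SD, computed separately per campaign, cut at about 18% in these data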;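 further: inhibitors lower polarization as less probe binds the enzyme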
LYPLA2 inh = counter-screen for PME1 inhibitors: inhibitors of human LYPLA2. AID 2177. recombinant LYPLA2, FP-Rh probe fluorescence polarization. actives 0.38% (n = 320,000). inhibition, % at 5.9 µM;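 active means inhibition above the screen-wide mean plus 3 SD, limit set per campaign, cut at about 26% in these data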;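 further: 0% = LYPLA2 with DMSO and 100% = wells lacking LYPLA2 enzyme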
PME-1 inh = PME-1 (human) inhibition | AID 2130 | recombinant PME-1, FP-Rh probe fluorescence polarization | inhibition, % at 5.9 µM | actives 0.53% (n = 320,000);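 active means inhibition above the campaign mean of all compounds plus 3 SD, cut at about 26% in these data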;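 further: competitive labeling of PME-1 active site by serine hydrolase directed probe; 0% = PME-1 with DMSO and 100% = wells lacking PME-1 enzyme; inhibitors block probe labeling so polarization falls and inhibition rises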
LYPLA1 inh = blocks human lysophospholipase 1, a PME1 counter-screen; actives 0.16% (n = 320,000); inhibition, % at 5.9 µM; recombinant LYPLA1, FP-Rh probe fluorescence polarization; AID 2174;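 active means inhibition above the mean of all tested compounds plus 3 SD, set per campaign, cut at about 14% in these data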;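 further: inhibitors block serine hydrolase probe labeling of LYPLA1 so polarization falls; 0% = enzyme with DMSO and 100% = wells lacking LYPLA1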
PAD4 FP conf = PAD4 (human) inhibition, confirmed; shares compounds with PAD4 inh; recombinant PAD4, RCA probe fluorescence polarization; inhibition, % at 6.36 µM; actives 28% (n = 1,200); AID 488796;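 active means mean inhibition across replicates above the hit cutoff set by the earlier primary screen, cut at about 15% in these data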;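 further: inhibitors block active-site labeling by the probe so polarization falls; 0% = PAD4 with probe and DMSO and 100% = probe without PAD4 enzyme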
Numbers without * were called inactive; / = no result given; ! = repeats disagree.

SMILES	PAD4 inh	GSTO1 counter	Fam108B inh	LYPLA2 inh	PME-1 inh	LYPLA1 inh	PAD4 FP conf
COc1ccc(NC(=O)NC(C(F)(F)F)C(F)(F)F)cc1	15*	4	7	-3	-1	-3	3
Cc1nnc(C)n1/N=C/C=C/c1ccccc1	3	0	-4	4	0	1	/
COc1ccc(NC(=O)Nc2c[nH]c(=O)[nH]c2=O)cc1	15*	26	0	1	0	1	-1
Cc1ccc2c(c1)-c1ccccc1S(=O)(=O)N2	0	3	1	-1	-1	-2	/
CCn1c2ccccc2c2cc(/C(C)=N/O)ccc21	16*	6	1	-4	-2	-1	0
O=c1cc(-c2ccc(Br)cc2)[nH][nH]1	56*	24	5	2	2	-1	-1
CC(C)NC(=O)NC(=O)COc1ccc(Br)cc1Br	-2	8	2	-2	2	-1	/
Cc1cc(=O)oc2c(CN3CCC(C)CC3)c(O)c(Cl)cc12	33*	19	12	11	24	10	21*
C=CCSC1=N/C(=C\c2ccc3c(c2)OCO3)C(=O)S1	-2	7	9	5	-2	3	/
CCN1CCN(C(=O)c2cc(S(=O)(=O)Nc3ccc(S(C)(=O)=O)cc3)ccc2Cl)CC1	-1	-3	3	2	-3	3	/
Nn1cnnc1N/N=C/c1ccccc1C(F)(F)F	39*	2	-2	1	0	-1	7
CN1CCN(c2nc3nonc3nc2N2CCN(C)CC2)CC1	21*	12	5	6	2	6	6
C#CCOCCOCCOCCNc1nc(N2CCN(C(=O)[C@H]([C@@H](C)CC)n3cc([C@@H](N)Cc4ccc(O)cc4)nn3)CC2)nc(N2CCN(C(=O)[C@H](Cc3cc4ccccc4[nH]3)n3cc([C@@H](N)C(C)CC)nn3)CC2)n1 (stereo not given in full)	-3	1	-4	5	2	0	/
O=c1cc(-c2ccc(O)cc2)oc2c(-c3c(O)cc(O)c4c(=O)cc(-c5ccc(O)cc5)oc34)c(O)cc(O)c12	0	/	/	/	/	/	/
C#CCOCCOCCOCCNc1nc(N2CCN(C(=O)[C@H](CCCCN)n3cc([C@@H](N)C(C)CC)nn3)CC2)nc(N2CCN(C(=O)[C@H](Cc3cc4ccccc4[nH]3)n3cc([C@@H](N)CC(C)C)nn3)CC2)n1 (stereo not given in full)	16*	-3	-1	-3	1	-3	4
CCn1c(SC(C)C(=O)O)nc2sc3c(c2c1=O)CCC3 (stereo not given)	16*	12	11	2	1	1	5
O=[N+]([O-])c1cccc(C(=S)N2CCN(c3ccccc3)CC2)c1	6	2	1	2	-5	-2	/
Cc1ccc(CNC(=O)c2ccc(C)c(S(=O)(=O)N3CCCCC3)c2)cc1	105*	/	/	2	10	0	10
CCn1c(CSc2nnc(-c3ccoc3C)n2C)nc2cc(S(=O)(=O)N(C)C)ccc21	32*	-5	3	8	-2	-1	15
Oc1ccc(NC(=S)Nc2ccccc2)cc1	21*!	8	-2	-2	0	-1	2
COc1ccccc1N1CCN(C(=O)C2CCC(Cn3c(=S)[nH]c4ccccc4c3=O)CC2)CC1 (stereo not given)	0	-2	-3	8	-10	4	/
CCn1c(/C=C\c2ccccc2C)nc2ccccc2c1=O	-7	-5	-3	1	1	-3	/
Cc1cc(C)c(OCC(O)CN2CCN(C(=O)c3ccccc3)CC2)c(C)c1 (stereo not given)	-6	5	3	6	2	3	/
O=C(Nc1cccc2ccccc12)c1ccc([N+](=O)[O-])s1	3	32	-2	13	6	0	/
CS(=O)(=O)N(CC(=O)O)c1ccc(Oc2ccccc2)cc1	-1	1	-1	5	-6	-1	/
SMILES	PAD4 inh	GSTO1 counter	Fam108B inh	LYPLA2 inh	PME-1 inh	LYPLA1 inh	PAD4 FP conf
Cc1ccc(C2=NN=C(NC(=O)CSc3nnc4c5ccccc5n(C)c4n3)SC2)cc1	23*	0	-4	-12	-15	-10	37*
CC(=O)NC(c1cccs1)c1cc([N+](=O)[O-])c2cccnc2c1O (stereo not given)	25*	28	-1	-4	34*	-3	4
Cc1cccnc1N1C(=O)c2ccc(C(=O)O)cc2C1=O	0	6	5	4	8	-1	/
O=C(NCCCNC(=O)c1ccccc1F)c1ccco1	37*	2	-7	-5	-4	-3	0
COc1ccccc1N1CCN(CCCCN2C(=O)C3CCCCN3C2=O)CC1 (stereo not given)	4	0	0	-4	-2	-4	/
CCCCOc1ccc(C2C(=O)N(C3CCCCC3)CC(=O)N2CC2CCCO2)cc1 (stereo not given)	2	2	12	6	7	-1	/
CCN(c1ccccc1)c1cc2ccccc2c(=O)[nH]1	16*	29	10	4	-1	-2	-2
CCc1ccc(/C=N/n2c(COc3ccccc3)n[nH]c2=S)cc1	32*	-1	0	7	-2	0	13
C=CCN1C=C2C(=O)C(C)(OC(=O)CCC(=O)OC)C(=O)C=C2C=C1C1CC1 (stereo not given)	17*	37*	-1	3	3	2	-11
Cc1nc(SCC(=O)NCc2ccccc2)c2oc3ccccc3c2n1	21*	3	2	0	-4	-2	-6
COCCCn1c(=S)[nH]c2c(sc3ccccc32)c1=O	18*	11	2	-3	-2	-1	14
COC(=O)C1C(O)=C(C=Nc2ccc(N)cc2)C(=O)CC1(C)C (stereo not given)	47*	16	2	5	0	4	3
O=C(O)CCN1C(=O)C2C3CC(C2C1=O)C1C(c2ccccc2)c2sc(=O)[nH]c2SC31 (stereo not given)	17*	3	-1	3	-1	3	-5
CCN(CC)CCSc1nnc2c3ccccc3n(CCc3ccccc3)c2n1	7	2	1	-5	2	-5	/
CCCCCCCC(=O)NN=C1CCN(Cc2ccccc2)CC1	2	0	-1	-5	1	-4	/
COc1ccccc1C(=O)Nc1nc2ccccc2s1	0	-16	0	-6	-37	-4	/
Cc1ncc(CO)c(/C=N/NC(=S)Nc2cccc(Cl)c2)c1O	-1	4	6	5	14	-7	/
CC(C)Cc1nc(SCC(=O)Nc2ccc(S(N)(=O)=O)cc2)n[nH]1	-1	4	-4	-1	-2	1	/
Cc1ccc(NS(=O)(=O)c2cc(NC(=O)C(C)Oc3ccccc3)ccc2C)c(C)c1 (stereo not given)	-4	2	-3	-25	-9	-9	/
O=C1C(NS(=O)(=O)c2cccs2)=C(N2CCN(Cc3ccccc3)CC2)C(=O)c2ccccc21	-15	29	5	10	7	8	/
O=C(c1ccc(Cl)c(S(=O)(=O)N2CCOCC2)c1)N1CCCC1	16*	3	0	-4	-5	-3	1

Screening results: PubChem, The Scripps Research Institute Molecular Screening Center
